GSH bead fluor: compound fluorescence on glutathione beads, profiling panel, artefact control, biophysical, 488/530 nm, flow cytometry | GSH beads flow cytometry, compound fluorescence 488/530 nm; active compounds read high | fluorescence (KMESF) at 10 µM | actives 0.25% (n = 190,000) | AID 1776, 2009; in the data active = fluorescence above about 89;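 also: glutathione beads carrying GST-tagged Bcl family fusion proteins plus one bare bead set; values are compound well signal with DMSO vehicle wells as background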
RGS8-Gao reg: RGS8-Galphao binding modulators, primary screen, biochemical, multiplexed bead flow cytometry; actives lie on both sides; response (percent of control binding), % at 10 µM; actives 0.34% (n = 220,000); in the data active = response below about 60% or above about 140%; inactive = in between;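 also: Galphao activated as the GDP aluminium fluoride complex binding bead-coupled RGS8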
Target sequence (P09471 whole entry, looked up): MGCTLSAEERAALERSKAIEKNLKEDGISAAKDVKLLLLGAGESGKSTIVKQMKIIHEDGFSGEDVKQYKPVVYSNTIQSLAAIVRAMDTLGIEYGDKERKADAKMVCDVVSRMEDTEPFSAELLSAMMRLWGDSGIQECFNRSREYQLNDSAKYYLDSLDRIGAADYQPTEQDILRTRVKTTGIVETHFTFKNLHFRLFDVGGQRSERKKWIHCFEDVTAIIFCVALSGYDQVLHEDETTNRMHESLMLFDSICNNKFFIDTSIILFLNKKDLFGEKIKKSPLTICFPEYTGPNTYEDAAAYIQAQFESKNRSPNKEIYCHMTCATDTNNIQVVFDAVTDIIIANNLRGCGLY
RGS4-Gao reg: modulators of RGS4 binding to Galphao, primary screen, biochemical, multiplexed bead flow cytometry | Guanine nucleotide-binding protein G(o) subunit alpha (Homo sapiens), P09471 | AID 1415, 2008 | binding response (% of control), % at 10 µM | actives lie on both sides | actives 0.33% (n = 220,000); in the data active = binding response below about 49% or above about 150%; inactive = in between;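 also: fluorescent Galphao activated with aluminum fluoride binding bead-coupled RGS4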
RGS7-Gao reg: RGS7-Galphao binding modulators, primary screen, biochemical, multiplexed bead flow cytometry | Guanine nucleotide-binding protein G(o) subunit alpha (Homo sapiens), P09471 | actives lie on both sides | binding response (% of control), % at 10 µM | actives 0.35% (n = 220,000); in the data active = binding response below about 49% or above about 150%; inconclusive = no clear call, values can overlap the other calls; inactive = in between;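 also: fluorescent Galphao held in activated GDP-AlF4 state binding bead-coupled RGS7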
Avidin bead fluor: green autofluorescence of compounds with avidin beads – biophysical, 488/530 nm, flow cytometry, artefact control, profiling panel; compound fluorescence 488/530 nm; active compounds read high; fluorescence (KMESF) at 10 µM; actives 0.38% (n = 220,000); in the data active = fluorescence above about 47
RGS16-Gao HTS: modulators of RGS16 binding to Galphao, primary screen, biochemical, human proteins, multiplexed bead flow cytometry. Regulator of G-protein signaling 16 (Homo sapiens) + Guanine nucleotide-binding protein …. actives 0.38% (n = 220,000). AID 1441, 2008. bead-based flow cytometry RGS16-Galphao binding, fluorescence; actives lie on both sides. binding response (% of control), % at 10 µM; call rule not given here;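 also: Galphao activated by GDP with aluminum fluoride before binding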
* hit, by the source's call; ? = inconclusive; / = no result shown; [ ] = remark or other dose. Most compounds without a hit are left out; they make up all but 1.2% or so of the library.

SMILES | GSH bead fluor | RGS8-Gao reg | RGS4-Gao reg | RGS7-Gao reg | Avidin bead fluor | RGS16-Gao HTS
CCOC(=O)C1=C(c2ccccc2)O/C(=C(/C#N)C(F)(F)F)S1 | 32 | 101 | 108 | 136 | 59* | 101
CC(=O)Nc1ccc(OC(=O)c2cc3cc(Br)ccc3oc2=O)cc1 | 9 | 103 | 102 | 96 | 12 | 101
CCCSC1=N/C(=C\c2ccc3c(c2)OCO3)C(=O)S1 | 52 | 103 | 101 | 110 | 60* | 104
Cc1ccc(CS/C(Nc2ccccc2C)=C(\C#N)C(=O)NCc2ccco2)c(C)c1 | 14 | 100 | 100 | 100 | 10 | 99
CCCc1nc2c([nH]1)c(=O)n(C)c(=O)n2C | / | 102 | 101 | ? | 7 | 102
O=C(Cn1c2ccccc2c(=O)c2ccccc21)N/N=C/c1ccc(N2CCCC2)c([N+](=O)[O-])c1 | 9 | 98 | 91 | 90 | 12 | 97
COc1ccc(-c2noc(CCC(=O)O)n2)cc1 | 23 | 96 | 95 | 95 | 11 | 94
O=C(Nc1cccc2ccccc12)N1CCOCC1 | 28 | 103 | 106 | 106 | 19 | 110
COc1nc(Nc2ccc(C(C)=O)cc2)nc(OC)n1 | 33 | 94 | 188*[activator] | 149 | 76* | 239
C(=N\c1nc2ccccc2n1CCN1CCCCC1)/c1ccc2c(c1)OCO2 | 24 | 105 | 100 | 97 | 11 | 100
CCOc1ccccc1OCC(=O)Nc1nnc(C)s1 | 30 | 104 | 109 | 131 | 117* | 110
O=C(CNCc1cccc2ccccc12)Nc1ccccc1[N+](=O)[O-] | 12 | 102 | 99 | ? | 12 | 98
O=C(C1CCN(S(=O)(=O)c2cccc3cccnc23)CC1)N1CCN(c2ccccc2)CC1 | 12 | 122 | 105 | 100 | 3 | 189
O=C(CCn1c(=O)sc2ccccc21)NCc1ccco1 | 120* | 121 | 123 | 120 | 14 | 184
O=C(Cn1cnc2ccccc21)NCc1ccccc1 | 33 | 101 | 105 | 136 | 58* | 103
CC(C)(C)C1CCC(=NNC(=O)CN(c2ccccc2)S(=O)(=O)c2ccccc2[N+](=O)[O-])CC1 (stereo not drawn) | 20 | 101 | 145 | 128 | 53* | 103
O=C1CN(C(=O)c2ccccc2F)c2ccccc2N1 | 20 | 99 | 100 | 101 | 23 | 103
COc1cc(C(=O)NNc2nc3cc4c(cc3s2)OCO4)cc(OC)c1OC | 17 | 96 | 161*[activator] | 127 | 32 | 107
COc1cc(S(=O)(=O)N(Cc2cccs2)CC2CCCO2)ccc1-n1cnnn1 (stereo not drawn) | 17 | 102 | 97 | 126 | 50* | 108
CC1Cc2ccccc2N1C(=O)CN1C(=O)C(=O)N(Cc2ccccc2)C1=O (stereo not drawn) | 260* | 98 | 96 | 96 | 7 | 105
Cc1ccc2cc(CCNS(=O)(=O)c3ccc(F)cc3)c(=O)[nH]c2c1 | 23 | 98 | 96 | 95 | 7 | 99
O=C(CCCOc1ccccc1)Nc1ccc(Cl)cn1 | 10 | 102 | 105 | ? | 15 | 106
Cc1nc(SCn2nnc3ccccc3c2=O)nc(C)c1C | 258* | 100 | 100 | 102 | 8 | 102
COc1ccc(N(CC(=O)Nc2cc(C)on2)S(=O)(=O)c2ccc(Cl)cc2)cc1 | 250* | 105 | 113 | 107 | 4 | 108
CCOC(=O)C1CCCN(C(=O)c2cc(Nc3ccc(OC)cc3)nc3ccccc23)C1 (stereo not drawn) | 16 | 101 | 108 | 116 | 51* | 106
CC(=O)c1sc2nc(-c3cccs3)cc(C(F)(F)F)c2c1N | 28 | 98 | 95 | 100 | 25 | 95
Cc1cc(C(C)(C)C)nc2[nH]n(-c3ccccc3)c(=O)c12 | 35 | 102 | 101 | 103 | 15 | 107
Cc1ccc(CN2CCN(CC(=O)N/N=C/c3ccc(C)o3)CC2)cc1 | / | 102 | 107 | ? | 5 | 105
